Source: PubChem BioAssay AID1851 (National Center for Advancing Translational Sciences (NCATS), 2009)
Several values for one entry are separate records, joined by “and”; a condition that tells them apart may be missing. Identical values can stand only once. Out of some 16,000 compounds screened, about 5,700 (36%) were called active. Not shown: some 24% with an inconclusive outcome. Some of the results follow. A number with no mark means an inactive call. Calls come from the whole dose curve; as a rule, active = well fitted curve in the direction sought with a large enough effect; inconclusive = small, poorly fitted or top-dose-only effect, or effect the other way; inactive = no such curve, though single readings can be large or run the other way.

Biological target: Cytochrome P450 1A2 (Homo sapiens) (UniProt P05177)
Sequence (P05177 whole entry, looked up): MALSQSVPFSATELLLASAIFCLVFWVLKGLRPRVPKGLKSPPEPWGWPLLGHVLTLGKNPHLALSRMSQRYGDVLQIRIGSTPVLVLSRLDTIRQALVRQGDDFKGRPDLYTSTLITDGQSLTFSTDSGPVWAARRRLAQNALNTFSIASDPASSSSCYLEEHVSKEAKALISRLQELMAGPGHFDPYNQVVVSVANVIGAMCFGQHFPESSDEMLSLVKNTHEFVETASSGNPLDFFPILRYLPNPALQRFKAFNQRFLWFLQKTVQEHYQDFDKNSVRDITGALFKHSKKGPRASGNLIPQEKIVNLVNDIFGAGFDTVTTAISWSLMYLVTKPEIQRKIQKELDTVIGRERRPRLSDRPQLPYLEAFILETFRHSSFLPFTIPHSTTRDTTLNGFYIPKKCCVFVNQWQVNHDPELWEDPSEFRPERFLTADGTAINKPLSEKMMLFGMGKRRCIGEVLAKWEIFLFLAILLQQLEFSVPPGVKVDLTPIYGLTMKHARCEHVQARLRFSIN
Test: Cytochrome panel assay with activity outcomes
Conditions: recombinant CYP, pro-luciferin dealkylation, luminescence, p450-cyp1a2; series mostly up to 57.1 µM; activity, negative = inhibition: at the top concentration
Protocol: The P450 gene superfamily is involved in the metabolism and clearance of xenobiotics. This assay used various human CYP P450 isozymes to measure the dealkylation of various pro-luciferin substrates to luciferin. The luciferin is then measured by luminescence after the addition of a luciferase detection reagent. Pro-luciferin substrate concentration in the assay was equal to its KM for its CYP P450 isozyme. Inhibitors and some substrates limit the production of luciferin, and decrease measured luminescence.
NCGC Assay Protocol Summary:
1, Reagent, 2 uL, Isozyme and Pro-Luciferin
2, Library compounds, 23 nl, 40 uM to 0.24 nM dilution series
3, Controls, 23 nl, Isozyme specific inhibitor
4, Reagent, 2 uL, NADPH regeneration solution
5, Incubation time, 60 min, Isozyme specific temperature
6, Reagent, 4ul, Detection reagent
7, Incubation time, 20 min, Isozyme specific temperature
8, Detection, 1 sec, ViewLux luminescent read
The luciferase-based P450-GloTM Screening Systems were obtained from Promega (Madison, WI) for CYP 1A2 (V9770), CYP 2C9 (V9790), CYP2 C19 (V9880), CYP 2D6 (V9890), and CYP 3A4 Luciferin-PPXE (V9910) and were adapted for 1,536-well microplates and an automated protocol. The control compounds furafylline for 1A2 (F124), sulfaphenazole for CYP 2C9 (S0758), ketoconazole for CYP 2C19 (K1003), quinidine for 2D6 (Q3625), and ketoconazole for 3A4 (K1003) were purchased from Sigma Aldrich (St. Louis, MO). Recombinant P450 enzymes were obtained from baculovirus constructs expressed in insect cells (BD/Gentest).
Medium-binding white solid Kalypsys plates used. Mixtures kept on ice. 1A2: 10 nM 1A2, 100 uM Luc-ME, 100 mM KPO4; 2C9: 10 nM 2C9, 100 uM Luc-H, 25 mM KPO4; 2C19: 5 nM 2C19, 10 uM Luc-H EGE, 50 mM KPO4; 2D6: 5 nM 2D6, 30 uM Luc-ME EGE, 100 mM KPO4; 3A4: 10 nM, 25 uM Luc-PPXE. All amounts are reflected in their final concentration, working concentration is 2x.
NADPH regeneration solution: 1.3 mM NADP+, 3.3 mM glucose-6-phosphate, 3.3 mM MgCl2, 0.4 U/mL glucose-6-phosphate dehydrogenase for all isozymes, 200 mM KPO4 for 3A4. Mixture prepared at RT but kept on ice during automated run.
RT incubation in auxilliary plate hotel for 1A2, 2D6, and 3A4; 37C for 2C9 and 2C19.
Keywords: P450, CYP1A2, CYP2C19, CYP2C9, CYP2D6, CYP3A4, Luciferase, MLSMR, MLSCN, NIH Roadmap, qHTS, NCGC
% is set by controls: 0 for no effect and ±100 for the full control effect.

Compound | AC50 | activity, negative = inhibition
CNC(C)(C)Cc1ccccc1 | – | -1.89% [at 25.6 µM]
CC(=O)NCCc1c[nH]c2ccccc12 | 15.8 µM (active) | –
CCCN1CCc2cc(O)cc3c2[C@H]1Cc1ccc(O)c(O)c1-3 | 12.6 µM (active) | –
CCn1cnc2c(Nc3cccc(Cl)c3)nc(N[C@@H]3CCCC[C@H]3N)nc21 | 15.8 µM (active) | –
C[C@@H]1O[C@H](C[N+](C)(C)C)CS1 | – | 0.254%
CCCCc1ccc2nc(NC(=O)OC)[nH]c2c1 | 0.501 µM (active) | –
CCC(=O)O[C@H]1CC[C@H]2[C@@H]3CCC4=CC(=O)CC[C@]4(C)[C@H]3CC[C@]12C | – | -18% [at 25.6 µM]
Cc1noc(C)c1C(=O)N1CCC2(CCCN(CC(C)C)C2)CC1 | – | -17.1%
NN=C(N)N | – | -5.67%
CC(=O)O[C@H]1CC[C@@]2(C)C(=CC[C@@H]3[C@H]2CC[C@]2(C)C(=O)CC[C@H]32)C1 | – | -16.8% [at 25.6 µM]
c1csc(CN2CC3(CCNCC3)C2)n1 | – | 12.5%
c1csc(CN2CC[C@@]3(CCCNC3)C2)n1 | – | -12.5%
O=C(O)[C@H]1C[C@@H]1[C@H](NP(=O)(c1ccccc1)c1ccccc1)c1ccccc1 | inactive | –
OCc1cnc[nH]1 | – | 2.94%
C[C@]12CC[C@H]3c4ccc(O)cc4CC[C@@H]3[C@H]1CC[C@@H]2OP(=O)(O)O | – | -11.2% [at 2.29 µM]
N=C(N)n1cc(/C=N\N=C(N)N)cn1 | – | 7.8% [at 2.29 µM]
C[C@H](CN(C)C)C(C#N)(c1ccccc1)c1ccccc1 | – | -3.45% [at 2.29 µM]
COCCCN1CCN(c2nnc3n2-c2sc(Br)cc2C(c2ccccc2Cl)=NC3)CC1 | – | 0.0974%
Cc1nccc2c1[nH]c1ccccc12 | 1.26 µM (active) and 631 nM (active) | –
N[C@H](CCl)C(=O)O | – | -4.47%

Compound | AC50 | activity, negative = inhibition
CC(=O)O[C@H]1CC[C@@]2(C)[C@@H](CC[C@H]3[C@H]2CC(=O)[C@@]2(C)[C@@H]3C[C@H]3CC(C)=CC(=O)[C@H]32)C1 | – | -8.97% [at 2.29 µM]
NCCc1ccc(O)cc1 | – | -14.6%
NCC#Cc1ccccc1 | 3.16 µM (active) | –
CSCC[C@@H](N)P(C)(=O)O | – | -11% [at 11.4 µM]
C#CCN(C)[C@H](C)Cc1ccccc1 | 12.6 µM (active) | –
COc1cc2c(cc1OC)[C@]13CC[N@+]4(C)CC5=CCO[C@H]6CC(=O)N2[C@@H]1[C@@H]6[C@@H]5C[C@]34O | – | -11.4% [at 2.29 µM]
CN1CCN(c2ccc3ccccc3n2)CC1 | 10 µM (active) and 3.16 µM (active) | –
CC[n+]1c(/C=C/N(C)c2ccccc2)sc2ccc(Cl)cc21 | 4.47 µM (active) | –
C[C@]12CC[C@@H]3C(=CCc4cc(O)ccc43)[C@@H]1CCC2=O | 10 µM (active) | –
O=C(Nc1cccc(F)c1)N1CCC2(CC1)CCN(C(=O)Oc1ccccc1)CC2 | – | -13.8%
CCCCCCCCCOc1ccc2[nH]cc(CCN)c2c1 | 0.0398 µM (active) | –
CO[C@@H](C)[C@](O)(C(=O)OCC1=CCN2CC[C@@H](O)[C@H]12)C(C)C | – | -7.03% [at 25.6 µM]
N[C@@H](Cn1ccc(=O)n(Cc2ccc(C(=O)O)cc2)c1=O)C(=O)O | – | -15.7%
CC[C@]1(C2=NCCN2)Cc2ccccc2O1 | – | -6.04%
CC(C)CN1CC2(CCN(C(=O)c3ccncc3)CC2)C1 | – | -7.67%
C[N+]1(C)C2CC[C@H]1CC(OC(=O)[C@@H](CO)c1ccccc1)C2 (some centres undefined) | – | 5.51% [at 11.4 µM]
c1ccc([C@H]2CNCc3ccccc32)cc1 | – | -3.66%
O=C(O)C[C@H]1NCc2cc3ccccc3nc21 | – | -4.93% [at 2.29 µM]
c1ccc2nc(N3CCNCC3)ccc2c1 | 1.58 µM (active) and 1.26 µM (active) and 251 nM (active) | –
N[C@@H]1C[C@H]1c1ccccc1 | 15.8 µM (active) | –

Compound | AC50 | activity, negative = inhibition
CN(N=O)C(=O)N[C@H]1C(O)OC(CO)[C@@H](O)[C@H]1O (some centres undefined) | – | -13.1%
Cc1nc(-c2ccc(-c3ccc(C(=O)N4CCc5cc6c(cc54)C4(CCN(C)CC4)CO6)cc3)c(C)c2)no1 | – | 5.55%
CNC(=O)OCC[N+](C)(C)C | – | 10.7%
NO | – | -18.7%
CCN1C[C@@]2(COC)CC[C@H](OC)[C@]34[C@@H]1[C@]1(OCO[C@@]15C[C@@H](OC)C1C[C@H]3[C@H]5[C@@H]1OC)[C@H](O)[C@@H]24 | – | 0.342% [at 25.6 µM]
ClCCNc1nc2ccc(Cl)cc2[nH]1 | 3.55 µM (active) | –
CNCCCc1ccccc1 | – | -2.27%
N[C@@H](CSC1c2ccccc2-c2ccccc21)C(=O)O | 2.51 µM (active) | –
O=P(O)(O)C(Cl)(Cl)P(=O)(O)O | – | -2.79%
O=C1C=C2C=C[C@H]3C[C@@]2(O1)[C@H]1CCCCN31 | – | -3.52% [at 25.6 µM]
N[C@H](Cc1c[nH]c2ccccc12)P(=O)(O)O | – | -15.7% [at 11.4 µM]
COc1ccc2cc1Oc1ccc(cc1)C[C@H]1c3cc(c(OC)cc3CCN1C)Oc1c(OC)c(OC)cc3c1[C@@H](C2)N(C)CC3 | – | 2.06% [at 2.29 µM]
NCCc1c[nH]c2ccc(OC(=O)C(=O)O)cc12 | 2.51 µM (active) | –
CC(=NCCN1CCOCC1)c1c(O)n(Cc2ccccc2)c(=O)[nH]c1=O | – | -26.8%
O=c1c2ccccc2nc(N2CCCC2)n1-c1ccc(Cl)cc1 | 5.01 µM (active) | –
CCOc1ccc(C2C(C#N)=C(N)Oc3c2c(=O)oc2ccccc32)cc1 (centres undefined) | 5.01 µM (active) | –
C[C@H]1C(=O)O[C@@H]2CCN3CC=C(COC(=O)[C@@](C)(O)[C@@]1(C)O)[C@H]23 | – | -3.43% [at 25.6 µM]
O=C(O)CS(=O)(=O)C(c1ccccc1)c1ccccc1 | – | -15.7% [at 2.29 µM]
Cc1cc(C)cc(NC(=S)NC2CC3CCC(C2)N3Cc2ccco2)c1 (centres undefined) | – | -11.6%
